From PubChem BioAssay (NCI)
Compounds without any hit were thinned out: in the full panel of roughly 83,000, 20% have a hit.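 Activity criterion: percent growth below 10, measured after cells in 96-well plates were exposed to a single compound concentration for 48 hours.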 Values without a mark were called inactive. Activity calls are given as the source filed them.

System: HCT-116 colon
Test: NCI-60 one-dose screen, 48 h (100 = growth as untreated, 0 = no growth, -100 = all killed)
Conditions: 10 µM unless noted
Description: Growth inhibition of the HCT-116 human tumor cell line is measured as a screen for anti-cancer activity. Cells are grown in 96 well plates and exposed to the test compound for 48 hours. Compounds are tested at a single concentration, which is 10^-5 M for most compounds. The reported endpoint is percent growth (GI% or GIPRCNT), where numbers from 0 - 100% represent growth inhibition, and numbers from -100% - 0 represent cell death. For example, a value of 40 represents 60% growth inhibition. A value of 0 means no net growth occurred over the course of the experiment. A value of -40 indicates 40% of cells at the beginning of the experiment died by the end of the experiment. A value of -100 means all cells are dead at the end of the experiment.
NCI-60 Human Tumor Cell Lines Screen was performed using the standard one-dose NCI protocol, which is described in more detail at https://dtp.cancer.gov/discovery_development/nci-60/default.htm.
Compounds with GIPRCNT values below 10 were considered active. Activity score was based on GIPRCNT using the following formula: […]
Score is 0 for GIPRCNT values of 100 or above, 50 for GIPRCNT values of 0, and 100 for GIPRCNT values of -100.

With COc1ccc(/C=N/NC(=O)c2[nH]c3ccc(Br)cc3c2-c2ccccc2)o1 the growth was -18.8% (active).
With COc1ccc(CNS(=O)(=O)/N=C2\NC(=O)NC2=C(Cl)Cl)cc1 the growth was 6.95% (active).
In the case of Cc1cc2nc3c4cc(Cl)ccc4n(CC(=O)NCCN(C)C)c3nc2cc1C, the growth is reported as -85.3% (active).
For CN(C)c1ccc(-c2c(NC(C)(C)C)nc3c(OCCc4ccccc4)cccn23)cc1, the growth was 8.37% (active).
In the case of C[C@@H](Nc1c(C#N)cnc2ccc(-c3cnc(N)nc3)cc12)c1ccccc1, the growth is reported as 5.6% (active).
With Cn1ccnc1C(=O)/C=C/c1ccc(NC(=O)Nc2ccccc2)cc1 the growth was 3.54% (active).
COc1cc2cc(Oc3ccc(NC(=O)c4cccc(C(F)(F)F)c4)cc3)c(C)nc2cc1OCCN1CCCCC1 was tested, and the growth was 0.649% (active).
For c1ccc2c(NCCCn3ccnc3)c3oc4ccccc4c3nc2c1, the growth was 6.12% (active).

In order of rising growth:
1. COc1cc(/C=C/C(=O)c2ccc(F)cc2)ccc1Oc1nc(NCCO)nc(N2CCOCC2)n1  11.3%
2. Fc1ccc(-c2cc3nc(C(Cl)Cl)nc(-c4ccc(Cl)cc4)n3n2)cc1  11.7%
3. Clc1ccc2oc3c(NCCCN4CCOCC4)c4ccccc4nc3c2c1  14.8%
4. OC1CCN(CCCOc2c3ccccc3nc3c2oc2ccc(Cl)cc23)CC1  15.9%
5. O=C(NNc1nc2cc(F)ccc2n2c(CN3CC4(COC4)C3)ccc12)c1cnccn1  22%
6. CN1C(=O)N(c2ccccc2)C2N=C(N/N=C/c3ccccc3)SC21 (stereo not given)  22.5%
7. CCCC(=O)NC(c1cccc(N(C)C)c1)c1cc(C)c2cccnc2c1O (stereo not given)  22.7%
8. Clc1ccc2c(NCCCN3CCOCC3)c3oc4ccc(Cl)cc4c3nc2c1  23.4%
9. CSc1ccc2c(c1)N(C(=O)/C(C#N)=C/c1c[nH]c3ccccc13)c1ccccc1S2  24.3%
10. COc1ccc(C(=O)/C=C/c2ccc(OCc3ccc(C)cc3)c(OC)c2)cc1OC  25.3%
11. Nc1cc(-c2c[nH]c3ccc(F)cc23)nc2cc(-c3c[nH]c4ccc(F)cc34)nn12  31.9%
12. CC1=C(C)C(=O)C(Nc2cccc(C(F)(F)F)c2)=C(Cl)C1=O  33.9%
13. COc1ccc(-c2nn3c(-c4ccccc4F)nnc3s2)cc1  42%
14. CCOC(=O)c1sc(N)c(C(=O)OCC)c1C  52.8%
15. CC(C)(C)OC(=O)N1C(=O)c2c(c3c4ccccc4[nH]c3c3ccc4ccccc4c23)C1=O  58.8%
16. COc1ccccc1C(=O)CSc1nc(Nc2ccc(S(N)(=O)=O)cc2)c2ccccc2n1  77%
17. CC1=C(C)C(=O)C(Nc2ccccc2)=C(Cl)C1=O  79.1%
18. Cc1cc(C(=O)Nc2sc3c(c2C(N)=O)CCC(=O)C3)ccc1OCCN1CCCCC1  84.1%
19. O=C1c2c(c3c4cc(Br)ccc4[nH]c3c3ccc4ccccc4c23)C(=O)N1CCO  84.2%
20. CCN1C(=S)N(c2ccccc2)C2NC(=O)N(/N=C/C=C/c3ccccc3OC)C21 (stereo not given)  88%
21. Nc1c(C(=O)c2ccc(Br)cc2)oc2nc(-c3cnccn3)cc(-c3cccs3)c12  96.8%
22. CC(O)C(NC(=O)C1CCCN1C(=O)CNC(=O)C1CC(=O)NCC(=O)NC(Cc2c[nH]c3ccccc23)C(=O)NC(Cc2ccc(O)cc2)C(=O)NCC(=O)NC(CO)C(=O)NC(CCC(N)=O)C(=O)NC(Cc2c[nH]c3ccccc23)C(=O)N1)C(=O)NCC(=O)NC(CCC(N)=O)C(=O)NC(CCCNC(=N)N)C(=O)NC(CC(=O)O)C(=O)O (stereo not given)  97.4%
23. C/C(=C(/c1ccc(Cl)cc1)c1ccc(OCCN)cc1)c1ccc(C)cc1  101%
24. NS(=O)(=O)c1ccc(Nc2nc(SCC(=O)c3ccc(Cl)cc3)nc3ccccc23)cc1  101%
25. CS(=O)(=O)c1ccc(-c2nc3ccccn3c2/C=N/Nc2nc(-c3ccc(Cl)cc3)cs2)cc1  101%
26. COc1ccc(-c2nc3ccc(-c4nnc(SCC(=O)Nc5ccc(C(=O)/C=C/c6ccc(Cl)cc6)cc5)o4)cc3[nH]2)cc1OC  101%
27. CS(=O)(=O)c1ccc(-n2cc(/C=C/C(=O)c3ccc(NC(=O)CO[N+](=O)[O-])cc3)c(-c3ccc(Cl)cc3)n2)cc1  103%
28. O=C(O)CCCCCN1C(=O)/C(=C/c2ccc(O)c(O)c2)SC1=S  105%
29. CN(C)c1ccc(/C=c2\sc3nc4ccccc4n3c2=O)cc1  105%
30. O=C(CSc1nccc(=O)[nH]1)Nc1ccc(-c2nc3ccccc3[nH]2)cc1  106%
31. Cc1cccc(/C=C/c2nn3c(-c4ccco4)nnc3s2)c1  106%
32. COC(=O)C1CN(S(=O)(=O)/N=C2\NC(=O)NC2=C(Cl)Cl)C1  111%
